From the supplement of paper PMC10849652
About 8,800 targets were measured; listed, in parts, are those with a hit and a random draw of the rest. About 0.5% of all pairs of compound and target were hits. Unmarked numbers belong to inactive results.

Assays:
Test in all cases: log2 fold change, soluble protein after heating vs DMSO (PISA); higher = thermal stabilisation; K562 lysate, 10 uM; active = over 0.2 and 3.5 SD of the protein, either way, in both replicates (recomputed)
erlotinib = compound: C#Cc1cccc(Nc2ncnc3cc(OCCOC)c(OCCOC)cc23)c1 [erlotinib]
Procedure, shortened: (§1)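 The values are log-two fold changes in thermal stability compared with solvent controls and come from duplicates. They were obtained by TMTpro 16plex LC-MS/MS, with channel sums equalised, on the supernatant after 21,000xg for 90 min. That supernatant came from crude K562 extract at 1 mg/mL protein treated with 10 μM compound for 30 min, heated for 3 min across 48°C-58°C, pooled and brought to 0.5% NP-40 at 4°C.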

[1] = compound: C/C(=N\NC(=O)C1=CC(=CC=C1)S(=O)(=O)N2CCOCC2)/C3=C(C=CC(=C3)Cl)O
Procedure, shortened: as §1

[2] = compound: C1=CC(=CC=C1C2=NC3=C(N2)C=C(C=C3)C(=O)N)OC4=CC=C(C=C4)Cl
Procedure, shortened: as §1

[3] = compound: C1=CC2=C(C=CC(=C2)/C=C\3/C(=O)NC(=NCC4=CC=CS4)S3)N=C1
Procedure, shortened: as §1

[4] = compound: C1=CC2=NC=CN=C2C=C1/C=C/3\C(=O)NC(=O)S3
Procedure, shortened: as §1

[5] = compound: C1=CC=C(C=C1)C2=NC(=C(N2)C3=CC=NC=C3)C4=CC(=C(C=C4)Cl)O
Procedure, shortened: as §1

[6] = compound: C1=CC=C2C(=C1)C3=NNC4=CC=CC(=C43)C2=O
Procedure, shortened: as §1

[7] = compound: C1CCN(C1)C(=O)NC2=CC=CC(=C2)NC3=NC=C(C(=N3)NCCC4=CN=CN4)Br
Procedure, shortened: as §1

[8] = compound: C1CN(CCC1(CC2=CC=C(C=C2)Cl)N)C3=NC=NC4=C3C=CN4
Procedure, shortened: as §1

IRAK-1-4 Inhibitor I = compound: C1COCCN1CCN2C3=CC=CC=C3N=C2NC(=O)C4=CC(=CC=C4)[N+](=O)[O-] [IRAK-1-4 Inhibitor I]
Procedure, shortened: as §1

ibrutinib = compound: C=CC(=O)N1CCC[C@@H](n2nc(-c3ccc(Oc4ccccc4)cc3)c3c(N)ncnc32)C1 [ibrutinib]
Procedure, shortened: as §1

[9] = compound: CC(=O)c1cnc2ccc(-c3cc(Cl)c(O)c(Cl)c3)nc2c1N[C@H]1CC[C@H](CN(C)C)CC1
Procedure, shortened: as §1

ralimetinib = compound: CC(C)(C)Cn1c(N)nc2ccc(-c3[nH]c(C(C)(C)C)nc3-c3ccc(F)cc3)nc21 [ralimetinib]
Procedure, shortened: as §1

[10] = compound: CC(C)(O)CC(=O)NCCn1ccc2ncnc(Nc3ccc(Oc4cccc(C(F)(F)F)c4)c(Cl)c3)c21
Procedure, shortened: as §1

[11] = compound: CC(C)C1=C2N=C(C=C(N2N=C1)NCC3=CC=CC=C3)NCCCCCCN
Procedure, shortened: as §1

[12] = compound: CC1=C(C(CC(=O)N1)C2=CC=C(C=C2)C(F)(F)F)C(=O)NC3=C(C=C4C(=C3)C=NN4)F
Procedure, shortened: as §1

[13] = compound: CC1=C(C2=C(C=C1)C(=O)C3=CC=CC=C3N2CCCN)C
Procedure, shortened: as §1

[14] = compound: CC1=C(C=C(C=C1)NC(=O)C2=CC(=CC=C2)C(C)(C)C#N)NC3=CC4=C(C=C3)N=CN(C4=O)C
Procedure, shortened: as §1

[15] = compound: CC1=C(C=C(C=C1)NC(=O)C2=CC(=CC=C2)N(C)C)NC(=O)C3=CC=C(C=C3)O
Procedure, shortened: as §1

[16] = compound: CC1=CC=C(C=C1)SC2=C3C=C(SC3=CN=C2)C(=O)N
Procedure, shortened: as §1

UniProt Q9H0C8, sequence (Q9H0C8 whole entry, looked up): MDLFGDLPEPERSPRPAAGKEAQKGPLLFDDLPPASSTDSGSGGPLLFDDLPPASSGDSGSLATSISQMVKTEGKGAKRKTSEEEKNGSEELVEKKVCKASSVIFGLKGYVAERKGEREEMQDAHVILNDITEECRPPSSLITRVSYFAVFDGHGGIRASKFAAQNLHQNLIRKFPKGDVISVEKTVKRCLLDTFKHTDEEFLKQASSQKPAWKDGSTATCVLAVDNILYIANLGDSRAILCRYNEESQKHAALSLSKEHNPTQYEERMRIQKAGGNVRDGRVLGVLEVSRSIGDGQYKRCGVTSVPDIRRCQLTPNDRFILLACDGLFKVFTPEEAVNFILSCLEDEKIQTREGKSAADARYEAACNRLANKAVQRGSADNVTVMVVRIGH
UniProt P78347, sequence (P78347 whole entry, looked up): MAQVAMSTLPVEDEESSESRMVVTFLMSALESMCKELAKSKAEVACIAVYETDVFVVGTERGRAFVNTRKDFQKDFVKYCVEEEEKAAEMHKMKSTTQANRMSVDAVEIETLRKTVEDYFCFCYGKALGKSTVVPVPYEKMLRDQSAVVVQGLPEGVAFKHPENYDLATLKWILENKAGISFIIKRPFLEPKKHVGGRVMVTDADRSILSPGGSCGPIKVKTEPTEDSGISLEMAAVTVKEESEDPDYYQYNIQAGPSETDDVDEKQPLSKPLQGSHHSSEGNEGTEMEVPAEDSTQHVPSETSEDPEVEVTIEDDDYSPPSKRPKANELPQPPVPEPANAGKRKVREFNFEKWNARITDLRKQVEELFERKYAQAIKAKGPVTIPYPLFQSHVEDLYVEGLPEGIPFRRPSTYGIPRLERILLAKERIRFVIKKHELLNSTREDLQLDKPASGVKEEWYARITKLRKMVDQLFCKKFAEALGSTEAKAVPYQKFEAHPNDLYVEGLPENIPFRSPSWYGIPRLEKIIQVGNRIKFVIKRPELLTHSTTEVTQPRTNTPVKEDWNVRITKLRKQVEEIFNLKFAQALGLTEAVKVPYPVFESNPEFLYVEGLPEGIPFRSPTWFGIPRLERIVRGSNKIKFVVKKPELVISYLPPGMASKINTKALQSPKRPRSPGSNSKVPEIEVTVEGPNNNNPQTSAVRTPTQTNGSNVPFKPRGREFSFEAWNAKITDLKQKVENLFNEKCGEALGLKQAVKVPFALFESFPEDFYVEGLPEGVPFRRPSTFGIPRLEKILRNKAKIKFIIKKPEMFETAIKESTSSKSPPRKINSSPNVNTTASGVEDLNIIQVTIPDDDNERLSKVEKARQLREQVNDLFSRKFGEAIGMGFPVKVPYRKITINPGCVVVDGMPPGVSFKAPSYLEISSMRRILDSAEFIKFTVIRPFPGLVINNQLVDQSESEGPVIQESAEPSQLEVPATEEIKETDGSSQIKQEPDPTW
UniProt P08236, sequence (P08236 whole entry, looked up): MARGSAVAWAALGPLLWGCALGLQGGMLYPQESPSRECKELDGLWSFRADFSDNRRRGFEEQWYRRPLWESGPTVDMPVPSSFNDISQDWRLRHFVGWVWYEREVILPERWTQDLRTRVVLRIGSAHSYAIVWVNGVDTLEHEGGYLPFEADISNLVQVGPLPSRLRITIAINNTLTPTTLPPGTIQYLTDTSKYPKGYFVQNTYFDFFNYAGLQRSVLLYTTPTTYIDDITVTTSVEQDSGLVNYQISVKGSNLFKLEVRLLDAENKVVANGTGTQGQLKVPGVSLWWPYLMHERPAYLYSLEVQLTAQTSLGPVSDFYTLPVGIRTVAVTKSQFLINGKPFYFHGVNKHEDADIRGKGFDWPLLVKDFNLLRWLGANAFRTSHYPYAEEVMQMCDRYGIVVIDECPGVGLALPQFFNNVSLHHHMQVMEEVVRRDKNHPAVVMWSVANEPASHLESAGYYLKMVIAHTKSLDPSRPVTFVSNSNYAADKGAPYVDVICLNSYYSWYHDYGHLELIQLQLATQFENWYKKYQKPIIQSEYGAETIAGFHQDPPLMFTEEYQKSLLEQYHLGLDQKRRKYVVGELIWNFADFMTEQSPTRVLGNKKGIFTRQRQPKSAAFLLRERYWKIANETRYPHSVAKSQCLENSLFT
UniProt Q9BUJ2, sequence (Q9BUJ2 whole entry, looked up): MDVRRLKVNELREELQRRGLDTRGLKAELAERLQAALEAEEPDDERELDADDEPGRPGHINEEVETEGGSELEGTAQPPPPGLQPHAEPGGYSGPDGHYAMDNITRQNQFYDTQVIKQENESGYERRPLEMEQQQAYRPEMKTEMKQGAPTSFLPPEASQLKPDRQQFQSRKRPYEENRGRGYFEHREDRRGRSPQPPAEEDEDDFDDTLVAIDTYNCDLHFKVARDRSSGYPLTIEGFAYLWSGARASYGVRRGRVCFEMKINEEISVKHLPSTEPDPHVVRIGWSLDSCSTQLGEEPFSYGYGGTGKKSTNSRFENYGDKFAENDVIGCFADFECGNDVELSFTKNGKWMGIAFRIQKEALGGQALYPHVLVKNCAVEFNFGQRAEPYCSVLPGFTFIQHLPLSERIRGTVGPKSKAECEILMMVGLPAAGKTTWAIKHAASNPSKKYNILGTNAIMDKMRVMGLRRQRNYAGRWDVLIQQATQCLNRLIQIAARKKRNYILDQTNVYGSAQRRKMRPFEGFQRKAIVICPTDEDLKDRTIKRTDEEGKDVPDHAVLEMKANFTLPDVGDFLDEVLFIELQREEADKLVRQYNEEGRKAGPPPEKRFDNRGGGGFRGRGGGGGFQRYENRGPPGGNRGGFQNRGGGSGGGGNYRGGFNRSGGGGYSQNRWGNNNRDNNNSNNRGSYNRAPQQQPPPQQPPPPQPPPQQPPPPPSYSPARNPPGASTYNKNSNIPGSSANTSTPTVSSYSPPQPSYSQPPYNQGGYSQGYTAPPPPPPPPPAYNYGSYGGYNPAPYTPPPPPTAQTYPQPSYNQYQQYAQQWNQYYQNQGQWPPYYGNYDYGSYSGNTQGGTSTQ
UniProt Q9NSE4, sequence (Q9NSE4 whole entry, looked up): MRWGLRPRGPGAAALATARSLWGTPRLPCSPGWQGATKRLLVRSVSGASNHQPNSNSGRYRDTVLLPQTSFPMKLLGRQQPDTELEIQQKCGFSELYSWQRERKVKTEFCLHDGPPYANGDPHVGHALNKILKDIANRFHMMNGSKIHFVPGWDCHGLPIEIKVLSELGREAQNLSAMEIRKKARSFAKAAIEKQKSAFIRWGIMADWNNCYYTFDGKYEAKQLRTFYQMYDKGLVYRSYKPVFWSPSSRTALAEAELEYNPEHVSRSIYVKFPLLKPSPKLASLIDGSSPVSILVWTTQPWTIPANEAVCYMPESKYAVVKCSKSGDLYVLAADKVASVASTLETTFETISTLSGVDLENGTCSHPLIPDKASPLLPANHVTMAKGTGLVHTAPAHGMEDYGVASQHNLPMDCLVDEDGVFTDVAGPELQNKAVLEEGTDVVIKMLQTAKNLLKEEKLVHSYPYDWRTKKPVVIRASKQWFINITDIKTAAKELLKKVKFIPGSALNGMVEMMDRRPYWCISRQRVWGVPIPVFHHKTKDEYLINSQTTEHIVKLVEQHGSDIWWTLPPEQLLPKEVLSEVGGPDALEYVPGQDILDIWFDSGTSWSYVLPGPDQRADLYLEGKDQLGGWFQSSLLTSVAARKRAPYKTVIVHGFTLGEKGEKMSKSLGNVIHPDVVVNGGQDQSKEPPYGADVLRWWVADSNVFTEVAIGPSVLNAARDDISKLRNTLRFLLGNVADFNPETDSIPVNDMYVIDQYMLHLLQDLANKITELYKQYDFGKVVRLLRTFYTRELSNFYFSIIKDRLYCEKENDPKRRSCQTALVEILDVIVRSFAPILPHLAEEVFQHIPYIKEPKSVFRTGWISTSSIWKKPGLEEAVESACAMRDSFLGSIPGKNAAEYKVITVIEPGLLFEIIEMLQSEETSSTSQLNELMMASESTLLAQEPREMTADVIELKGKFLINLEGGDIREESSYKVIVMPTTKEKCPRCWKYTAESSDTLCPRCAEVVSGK
UniProt P40939, sequence (P40939 whole entry, looked up): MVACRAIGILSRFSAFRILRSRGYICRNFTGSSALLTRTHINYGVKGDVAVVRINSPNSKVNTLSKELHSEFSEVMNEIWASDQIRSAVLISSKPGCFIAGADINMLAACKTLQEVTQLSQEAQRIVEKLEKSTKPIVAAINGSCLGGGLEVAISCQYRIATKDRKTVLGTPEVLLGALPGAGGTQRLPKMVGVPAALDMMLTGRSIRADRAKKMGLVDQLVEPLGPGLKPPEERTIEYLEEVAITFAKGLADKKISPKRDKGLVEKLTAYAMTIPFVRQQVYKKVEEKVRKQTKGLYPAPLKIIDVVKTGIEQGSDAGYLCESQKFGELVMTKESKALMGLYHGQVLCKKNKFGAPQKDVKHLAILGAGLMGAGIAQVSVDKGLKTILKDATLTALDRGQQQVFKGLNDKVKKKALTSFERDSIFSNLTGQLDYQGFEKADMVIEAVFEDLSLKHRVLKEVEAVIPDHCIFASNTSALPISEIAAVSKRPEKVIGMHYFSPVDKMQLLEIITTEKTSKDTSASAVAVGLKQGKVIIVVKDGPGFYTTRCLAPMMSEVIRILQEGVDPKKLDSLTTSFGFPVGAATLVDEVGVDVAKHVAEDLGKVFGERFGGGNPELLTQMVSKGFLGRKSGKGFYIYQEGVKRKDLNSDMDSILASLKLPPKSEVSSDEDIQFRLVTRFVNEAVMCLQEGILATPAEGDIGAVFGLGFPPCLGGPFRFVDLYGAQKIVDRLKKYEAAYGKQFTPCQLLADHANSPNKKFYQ
UniProt Q9NVX0, sequence (Q9NVX0 whole entry, looked up): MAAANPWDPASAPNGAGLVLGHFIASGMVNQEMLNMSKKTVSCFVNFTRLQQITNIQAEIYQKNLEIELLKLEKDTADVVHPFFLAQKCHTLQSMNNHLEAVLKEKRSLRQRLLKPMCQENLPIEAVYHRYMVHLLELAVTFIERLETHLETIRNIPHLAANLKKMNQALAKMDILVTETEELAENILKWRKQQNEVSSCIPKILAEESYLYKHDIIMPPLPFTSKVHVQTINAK

Row | Target | log2 fold change (erlotinib) | log2 fold change [1] | log2 fold change [2] | log2 fold change [3] | log2 fold change [4] | log2 fold change [5] | log2 fold change [6] | log2 fold change [7] | log2 fold change [8] | log2 fold change (IRAK-1-4 Inhibitor I) | log2 fold change (ibrutinib) | log2 fold change [9] | log2 fold change (ralimetinib) | log2 fold change [10] | log2 fold change [11] | log2 fold change [12] | log2 fold change [13] | log2 fold change [14] | log2 fold change [15] | log2 fold change [16]
1 | ILK (UniProt Q13418) | 0.112 | 0.025 | 0.019 | 0.012 | 0.002 | -0.018 | -0.04 | 0.029 | -0.035 | 0.045 | 0.017 | 0.006 | 0 | -0.022 | -0.007 | 0.013 | -0.02 | 0.049 | -0.001 | 0.057
2 | ILKAP (UniProt Q9H0C8) | -0.042 | -0.01 | -0.007 | 0.027 | -0.021 | -0.005 | 0.015 | -0.022 | -0.043 | 0.004 | -0.018 | 0 | -0.007 | 0.031 | -0.032 | 0.007 | 0.037 | -0.016 | 0 | -0.002
3 | HAUS2 (UniProt Q9NVX0) | 0 | 0.045 | -0.12 | 0.116 | -0.02 | 0.03 | 0.031 | -0.015 | 0.026 | 0.003 | 0.145 | 0.1 | 0.054 | 0.058 | 0.003 | 0.026 | -0.079 | -0.017 | 0.023 | -0.021
4 | INTS10 (UniProt Q9NVR2) | 0.008 | 0.056 | -0.001 | 0.061 | -0.044 | 0.026 | -0.061 | -0.006 | 0.044 | -0.004 | 0.079 | 0.021 | 0.01 | -0.02 | -0.023 | 0.036 | 0 | 0.002 | -0.014 | 0.036
5 | GMDS (UniProt O60547) | 0.017 | 0.005 | 0.029 | -0.054 | -0.012 | -0.023 | -0.043 | 0.019 | 0.036 | 0.01 | 0.042 | -0.018 | 0.025 | 0.01 | -0.023 | 0.031 | 0.022 | 0.027 | 0.008 | 0.015
6 | HADHA (UniProt P40939) | -0.08 | 0.042 | 0.387 (active) | 0.014 | -0.087 | -0.003 | 0.026 | -0.067 | 0.04 | 0.031 | 0.078 | -0.057 | 0.012 | 0.05 | -0.042 | -0.031 | -0.01 | 0.055 | -0.033 | 0.077
7 | KCT2 (UniProt Q8NC54) | -0.05 | 0.098 | 0.041 | 0.017 | 0.055 | 0 | -0.026 | 0.021 | 0.01 | 0.031 | 0.025 | 0.018 | 0.038 | -0.076 | -0.015 | 0.008 | -0.034 | -0.025 | 0.004 | -0.024
8 | GTF2I (UniProt P78347) | -0.005 | 0.016 | -0.02 | 0.018 | 0.008 | -0.003 | -0.034 | -0.002 | -0.031 | -0.007 | -0.004 | -0.002 | 0.007 | -0.004 | 0.012 | -0.007 | 0.005 | -0.027 | 0.033 | -0.001
9 | HNRNPUL1 (UniProt Q9BUJ2) | -0.039 | 0.011 | 0.002 | -0.016 | -0.023 | -0.045 | 0.03 | 0.01 | -0.02 | -0.032 | 0.028 | -0.13 | 0.017 | -0.014 | -0.019 | 0 | -0.012 | -0.275 (active) | 0 | 0.007
10 | HDAC3 (UniProt O15379) | 0.061 | -0.035 | 0.056 | -0.008 | -0.001 | 0.01 | 0.019 | -0.017 | 0.029 | 0.028 | -0.004 | 0 | 0.043 | 0.018 | -0.029 | -0.03 | 0 | -0.003 | -0.082 | -0.007
11 | GUSB (UniProt P08236) | -0.053 | -0.043 | 0.135 | -0.072 | -0.041 | -0.058 | -0.072 | -0.003 | 0.055 | 0.066 | 0.06 | -0.099 | 0.056 | -0.097 | 0.099 | -0.075 | 0.069 | 0.044 | -0.029 | -0.088
12 | GNL3 (UniProt Q9BVP2) | 0.004 | -0.072 | 0.002 | 0.009 | -0.062 | 0.015 | -0.011 | 0.021 | 0.014 | 0.033 | 0.023 | -0.063 | -0.026 | -0.021 | 0.05 | -0.005 | -0.073 | 0.009 | -0.007 | -0.057
13 | IARS2 (UniProt Q9NSE4) | -0.025 | 0.014 | 0.026 | 0.005 | 0.013 | -0.007 | -0.043 | -0.01 | 0.054 | 0.016 | -0.006 | -0.008 | -0.005 | 0.007 | -0.025 | -0.031 | 0.016 | 0.005 | 0.013 | -0.031
14 | GLB1 (UniProt P16278) | 0.004 | -0.027 | 0.004 | 0.039 | -0.011 | 0.016 | -0.086 | -0.003 | 0.031 | 0.016 | 0.002 | -0.008 | -0.005 | -0.03 | 0.003 | -0.009 | -0.001 | -0.011 | 0.025 | 0.015
15 | GOLGA1 (UniProt Q92805) | 0.029 | 0.09 | -0.002 | -0.004 | 0.021 | 0 | 0.124 | 0.018 | 0.038 | 0.017 | 0.128 | 0.008 | -0.024 | -0.018 | -0.019 | 0.081 | 0.027 | -0.023 | 0.019 | 0.034
